# Measured values as given in PubChem BioAssay (NCATS).
# Values joined by “and” are separate entries in the source; they are usually repeats but may differ in a detail not shown here. Equal values may be shown once. Results filed as inconclusive are left out. Where a call stands in place of a potency, no number is given. A number with no mark means an inactive call. Active and inactive are the calls of the source. Calls come from the whole dose curve; as a rule, active = well fitted curve in the direction sought with a large enough effect; inconclusive = small, poorly fitted or top-dose-only effect, or another doubt; inactive = no such curve, though single readings can be large; an effect the other way counts as inactive or inconclusive.
# What was measured:
# [1] = biological target: Cellular tumor antigen p53 (Homo sapiens) (UniProt P04637); experiment: Primary qHTS for small molecule compounds that upregulate eGFP-tagged delta133p53alpha (in N-terminal) cells. (AID 2060322); settings: NCI-H358 eGFP-delta133p53alpha fluorescence, 24 h; activation: hits give high values; note: nearly all actives have a fitted effect of over 75% in size; note: potency is the fitted concentration of half-maximal effect; for activation: series mostly up to about 56 µM
# Method in brief: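 NCI-H358 cells pre-induced 24 h with 10 ng/ml doxycycline to express N-terminal eGFP-delta133p53alpha, then dosed 24 h at 37C without doxycycline; fixed, Hoechst-stained, GFP intensity by laser scanning cytometry, normalized to DMSO (0%) and 57.5 uM 5-azacytidine (100%).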
# [2] = biological target: Aldehyde dehydrogenase, mitochondrial (Homo sapiens) (UniProt P05091); experiment: qHTS for Inhibitors of the Aldehyde Dehydrogenase Family (ALDH2) Primary screen (AID 2061308); note: nearly all actives have a fitted effect of over 55% in size
# [3] = biological target: Retinaldehyde dehydrogenase 3 (Homo sapiens) (UniProt P47895); experiment: qHTS for Inhibitors of the Aldehyde Dehydrogenase Family (ALDH1A3) Validation screen (AID 2061312); note: nearly all actives have a fitted effect of over 45% in size
# [4] = biological target: Retinaldehyde dehydrogenase 3 (Homo sapiens) (UniProt P47895); experiment: qHTS for Inhibitors of the Aldehyde Dehydrogenase Family (ALDH1A3) Primary screen (AID 2061315)
# Sequence of Cellular tumor antigen p53 (Homo sapiens) (P04637 whole entry, looked up): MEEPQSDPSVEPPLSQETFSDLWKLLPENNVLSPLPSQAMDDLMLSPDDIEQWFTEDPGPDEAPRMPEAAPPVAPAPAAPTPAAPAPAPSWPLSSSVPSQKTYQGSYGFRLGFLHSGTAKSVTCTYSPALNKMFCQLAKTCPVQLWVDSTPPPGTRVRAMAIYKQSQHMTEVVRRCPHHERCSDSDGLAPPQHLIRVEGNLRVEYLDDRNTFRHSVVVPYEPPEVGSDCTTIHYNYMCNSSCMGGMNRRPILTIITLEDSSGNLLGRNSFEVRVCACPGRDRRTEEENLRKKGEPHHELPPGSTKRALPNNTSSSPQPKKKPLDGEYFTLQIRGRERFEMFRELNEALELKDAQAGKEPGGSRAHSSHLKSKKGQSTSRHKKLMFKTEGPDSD
SMILES,activation [1],Potency [2],Potency [3],Potency [4],Potency [1]
CC[C@H]1OC(=O)C[C@@H](O)[C@H](C)[C@@H](O[C@@H]2O[C@H](C)[C@@H](O)[C@H](N(C)C)[C@H]2O)[C@@H](CCN2C[C@H](C)C[C@H](C)C2)C[C@@H](C)C(=O)/C=C/C(C)=C/[C@@H]1CO[C@@H]1O[C@H](C)[C@@H](O)[C@@H](OC)[C@H]1OC,-8.59%,inactive,inactive,inactive,–
CC(C)c1nc(-c2ccc(NC(=O)Nc3cccc(C(F)(F)F)c3)c3ccccc23)c2c(N)nccn12,–,inactive,inactive,inactive,26.9 µM (active)
O=C(CCCN1CCN(c2ccccn2)CC1)c1ccc(F)cc1,-3.82%,inactive,inactive,inactive,–
CCOC(=O)c1ccc(NC2CCCCC2)c(N)c1,-6.21%,inactive,inactive,inactive,–
OC1(c2ccc(Cl)c(C(F)(F)F)c2)CCN(CCCC(c2ccc(F)cc2)c2ccc(F)cc2)CC1,13%,inactive,inactive,inactive,–
CC(C)c1nnc(-c2ccc(-c3ccccc3)nc2)n1-c1cccc2nonc12,-5.73%,inactive,inactive,inactive,–
N#CC(c1ccnc(OCc2ccc(CN3CCOCC3)cc2)n1)c1nc2ccccc2s1 (centres undefined),0.477%,inactive,inactive,inactive,–
CCNC(=O)c1noc(-c2cc(Cl)c(O)cc2O)c1-c1ccc(OC)cc1,-6.68%,inactive,inactive,inactive,–
CC(NC(=O)CCc1nc2ccccc2c(=O)[nH]1)c1ccccc1 (centres undefined),-1.43%,inactive,inactive,inactive,–
O=C(Nc1ccccc1)c1ccc(Nc2nnc(-c3ccc(O)cc3)c3ccccc23)cc1,2.39%,inactive,inactive,inactive,–
Cc1onc(-c2ccccc2)c1C(=O)N1CCN(c2ccc([N+](=O)[O-])cc2Cl)CC1,-0.477%,inactive,inactive,inactive,–
CCCCN1CCCC[C@H]1C(=O)Nc1c(C)cccc1C,-18.6% and -5.25%,inactive,inactive,inactive,–
CC(=O)NC1=NN(C(C)=O)C(C)(c2ccccc2)S1 (centres undefined),–,inactive,inactive,inactive,12 µM (active)
O=[N+]([O-])c1cn2c(n1)OCC(OCc1ccc(OC(F)(F)F)cc1)C2 (centres undefined),-10%,inactive,inactive,inactive,–
NC(=O)c1cccc2cn(-c3ccc(C4CCCNC4)cc3)nc12 (centres undefined),26.7%,inactive,inactive,inactive,–
CCO[C@H]1CN(C2CCC(O)(c3ccc4c(c3)OCO4)CC2)C[C@@H]1NC(=O)CNC(=O)c1cccc(C(F)(F)F)c1 (some centres undefined),10.5%,inactive,inactive,inactive,–
Cc1onc(-c2ccccc2Cl)c1C(=O)N(C)c1ccc(Cl)cc1,-1.43%,inactive,inactive,inactive,–
COc1cc2c(cc1OC)-c1[nH]nc(Nc3cccc(F)c3)c1C2,6.68%,inactive,inactive,inactive,–
CC(C)(C)c1ccc2c(c1)CC[C@H]2NC(=O)Nc1cccc2[nH]ncc12,-6.68%,inactive,inactive,inactive,–
O=C(Nc1ccc2[nH]c(=O)oc2c1)C(=O)N1CCC(Cc2ccc(F)cc2)CC1,2.39%,inactive,inactive,inactive,–
Cc1cc(C)c(S(=O)(=O)N(Cc2ccc(-c3cccc(S(C)(=O)=O)c3)cc2)Cc2ccc(C(F)(F)F)o2)c(C)c1,-0.955%,inactive,inactive,inactive,–
CC(=O)N(C)C1(c2ccccc2)CCN(CCC[C@]2(c3ccc(Cl)c(Cl)c3)CCCN(C(=O)c3ccccc3)C2)CC1,16.9%,inactive,inactive,inactive,–
COc1ccc([C@@H]2N[C@H](C(=O)O)Cc3c2[nH]c2ccccc32)cc1CN1CCN(c2ccccc2F)CC1,26.7%,inactive,inactive,inactive,–
Cn1nc(C(C)(C)C)cc1C(=O)NC(Cc1cccc(Cl)c1)C(=O)NCC#N (centres undefined),-4.3%,inactive,inactive,inactive,–
O=C(NCCN1CCC(n2c(=O)[nH]c3ccccc32)CC1)c1cc2cc(F)ccc2[nH]1,23.9%,inactive,inactive,inactive,–
Cc1ccc(CCCO)c(NCc2ccc3nc(NCCCN4CCOCC4)n(Cc4nc(C)ccc4O)c3c2)c1,14.3%,inactive,inactive,inactive,–
